Molecules are shown by their SMILES. This is part of a sample that, as a whole, favours compounds with a hit. Of some 83,000 tested, about 20% had one in any assay.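 For each line, cells grew in 96-well plates with the test compound present at a single concentration for 48 hours.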 Values without a mark were called inactive. Activity calls are given as the source filed them.

In this assay the test system is BT-549 breast. The experiment in a line: NCI-60 one-dose screen, 48 h (100 = growth as untreated, 0 = no growth, -100 = all killed). The settings on record: 10 µM unless noted. The method, then:
Growth inhibition of the BT-549 human tumor cell line is measured as a screen for anti-cancer activity. Cells are grown in 96 well plates and exposed to the test compound for 48 hours. Compounds are tested at a single concentration, which is 10^-5 M for most compounds. The reported endpoint is percent growth (GI% or GIPRCNT), where numbers from 0 - 100% represent growth inhibition, and numbers from -100% - 0 represent cell death. For example, a value of 40 represents 60% growth inhibition. A value of 0 means no net growth occurred over the course of the experiment. A value of -40 indicates 40% of cells at the beginning of the experiment died by the end of the experiment. A value of -100 means all cells are dead at the end of the experiment.
NCI-60 Human Tumor Cell Lines Screen was performed using the standard one-dose NCI protocol, which is described in more detail at https://dtp.cancer.gov/discovery_development/nci-60/default.htm.
Compounds with GIPRCNT values below 10 were considered active. Activity score was based on GIPRCNT using the following formula: […]
Score is 0 for GIPRCNT values of 100 or above, 50 for GIPRCNT values of 0, and 100 for GIPRCNT values of -100.
Turning to `O=Nc1c(O)c(Cl)cc2ccccc12`, the growth was 83.7%.

Consider `COc1ccc(-c2nc3ccc(-c4nc5ccc(N6CCN(c7ccc(F)cc7)CC6)cc5[nH]4)cc3[nH]2)cc1OC`, for which the growth is 76.3%.

On to `COc1cc(-c2nc3ccccc3[nH]2)ccc1OCC(=O)N=Nc1c(O)[nH]c2ccc(Cl)cc12`, for which the growth is 9.87% (active).

Consider `COc1cc(-c2nn(-c3ccc(C)cc3)cc2C(=O)O)ccc1O`, for which the growth is 103%.

As to `Cc1nc2ccccc2n1C(=O)C[C@@H]1NC(=S)NC1=O`, the growth was 95.5%.

With `COc1cc(-c2nc(C(=O)NCC(=O)NO)nn2-c2ccc(Cl)cc2)cc(OC)c1OC`, the growth was 105%.

On to `Clc1ccc2c(NCCNc3nc(N4CCOCC4)nc4ccccc34)ccnc2c1`, for which the growth is 93.5%.

Turning to `O=C(/C=C/c1cc(CN2CCOCC2)c(O)c2ncccc12)c1cc(CN2CCOCC2)c(O)c2ncccc12`, the growth is 12.8%.

For the compound `Cn1ccnc1C(=O)/C=C/c1ccc(CC(=O)Nc2ccccc2)cc1`, the growth is 22.4%.

Turning to `COc1ccc(NC2=C(Sc3nc(C)cc(C)n3)C(=O)N(Cc3ccccc3)C2=O)cc1Cl`, the growth is 65.4% [30 µM].

Consider `CCN(CC)c1ccc(-c2cc(-c3cc(OC)c(OC)c(OC)c3)nc(N3CCOCC3)c2C#N)cc1`, for which the growth is 38.6%.

In the case of `COc1cccc(/C=C2\SC(=Nc3ccc(NC(C)=O)cc3)NC2=O)c1OC`, the growth is 97.8%.

In the case of `COc1ccc(CCNc2nc3c(c(=O)n(Cc4ccc(Br)cc4)c(=O)n3C)n2C)cc1OC`, the growth is 86.5%.

Regarding `N=C(N)c1ccc(-c2ccc(-c3ccc4ccccc4c3)s2)s1`, the growth is 82.5%.

With `O=C(COc1ccc(/C=C2\COc3ccccc3C2=O)cc1)Nc1nccs1`, the growth is 2.68% (active).

For the compound `CC(=O)c1nc2ccccc2n1CC(=O)c1cccc(Cl)c1`, the growth is 34.9%.

Regarding `NC1=C(Cl)C(=O)c2ccc(S(N)(=O)=O)cc2C1=O`, the growth was -91.5% (active).

With `COc1cccc2c1C(=O)c1c(O)c3c(c(O)c1C2=O)C[C@](O)(C(=O)CO)C[C@H]3O[C@@H]1C[C@@H](NC(=O)CCCN(C)C2(c3ccc(F)cc3)CC3CCC2C3)[C@H](O)[C@@H](C)O1` (stereo not given in full), the growth is 58.6%.

In the case of `COc1cc(-c2ccc3c(c2)NC(=O)/C3=C\c2ccc[nH]2)ccc1O`, the growth is 46.5%.

For `COc1ccc(C(=O)COc2ccc(/C=C3\COc4ccc(OC)cc4C3=O)cc2)cc1`, the growth is 77.6%.

For the compound `C(=C\c1nccc2c1[nH]c1ccccc12)/c1ccccc1`, the growth was 10.9%.

As for `O=C1NC(=Nc2ccc(O)cc2)S/C1=C\c1cccc(Cl)c1`, the growth is 64.9%.

Turning to `COc1ccc2cc(-c3nn(-c4ccc(C(=O)O)cc4)cc3CO)ccc2c1`, the growth is 93.5%.

As to `OCCN1CCN(c2nc(Nc3ccc(-c4nc5ccccc5[nH]4)cc3)c3cn[nH]c3n2)CC1`, the growth was -52.3% (active).

For `O=C1C=C(OCC=C(Cl)Cl)C(=O)c2ccccc21`, the growth was 78.6%.

Consider `O=C1/C(=C/c2ccc(OCCCOc3ccc(Cl)cc3)cc2)N=C2SCCCN12`, for which the growth was 72.1%.

On to `CSc1nc(NCc2ccccc2)c(C#N)c(-c2cccc([N+](=O)[O-])c2)n1`, for which the growth is 95.8%.

As to `CC/C=C\C[C@H](O)C/C=C1/C(=O)C=C[C@@]1(C)C/C=C\CCCC(=O)OC`, the growth was 104%.

Regarding `CCN(CC)CCCCNc1c2ccc(Cl)cc2nc2ccc(OC)cc12`, the growth is -29.5% (active).

Consider `CCn1c(Cc2ccccc2Nc2c(Cl)cccc2Cl)nnc1SCC(=O)NN1C(=O)/C(=C/c2cc(OC)c(O)c(OC)c2)SC1=S`, for which the growth is 50%.

On to `Clc1ccc2c(NCCCNc3nc(-n4ccnc4)nc4ccccc34)ccnc2c1`, for which the growth was 82.8%.

For the compound `C=C(C)C(=O)Nc1ccc(NC(C)C)cc1`, the growth was 156%.

As to `Nc1ccn(-c2ccc(Br)cc2)c(=O)n1`, the growth was 105%.

`CN(C)C(=S)N=Nc1c(O)[nH]c2ccccc12`: the growth is 30.7%.

In the case of `CSc1nc(NCCN2CCOCC2)c(C#N)c(-c2cccc([N+](=O)[O-])c2)n1`, the growth is 94.2%.

Consider `N#Cc1c(-c2ccc(Cl)cc2)nc(N=Nc2c(O)[nH]c3ccc(Cl)cc23)nc1N1CCOCC1`, for which the growth was 92.1%.

Regarding `CC(=O)O[C@H]1CC[C@]2(C)[C@H]3CC=C4[C@@H]5CC(C)(C)CC[C@]5(C(=O)NCCNCCN)CC[C@@]4(C)[C@]3(C)CC[C@H]2C1(C)C`, the growth was 92.8%.

For the compound `O=C(CN(C(=O)Cn1c(=O)n2nnnc2c2ccccc21)c1ccccc1C(F)(F)F)Nc1ccc(C(F)(F)F)cc1`, the growth was 95.7%.

`COc1cccc(-c2nc3sccn3c2-c2ccnc(NCCCNS(=O)(=O)c3c(Cl)cccc3Cl)c2)c1`: the growth is 43.2%.

`CCc1nc(N)nc(N)c1C#CC(C)c1cc(-c2ccnc(C)c2)c2oc(C)nc2c1` (stereo not given): the growth was 18.2%.

The values above are taken from PubChem BioAssay (NCI).
